Test results reported in PubChem BioAssay (NCI).
This is part of a sample that, as a whole, favours compounds with a hit. Of some 83,000 tested, about 20% had one in any assay.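 Note: values are percent growth. 100 is the growth of untreated cells, values between 100 and 0 indicate rising inhibition; between -100 and 0 indicates cell death.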 The source made the active and inactive calls.

System: KM12 colon
Experiment: NCI-60 one-dose screen, 48 h (100 = growth as untreated, 0 = no growth, -100 = all killed)
Settings: 10 µM unless noted
Procedure: Growth inhibition of the KM12 human tumor cell line is measured as a screen for anti-cancer activity. Cells are grown in 96 well plates and exposed to the test compound for 48 hours. Compounds are tested at a single concentration, which is 10^-5 M for most compounds. The reported endpoint is percent growth (GI% or GIPRCNT), where numbers from 0 - 100% represent growth inhibition, and numbers from -100% - 0 represent cell death. For example, a value of 40 represents 60% growth inhibition. A value of 0 means no net growth occurred over the course of the experiment. A value of -40 indicates 40% of cells at the beginning of the experiment died by the end of the experiment. A value of -100 means all cells are dead at the end of the experiment.
NCI-60 Human Tumor Cell Lines Screen was performed using the standard one-dose NCI protocol, which is described in more detail at https://dtp.cancer.gov/discovery_development/nci-60/default.htm.
Compounds with GIPRCNT values below 10 were considered active. Activity score was based on GIPRCNT using the following formula: […]
Score is 0 for GIPRCNT values of 100 or above, 50 for GIPRCNT values of 0, and 100 for GIPRCNT values of -100.

Row | Structure (SMILES) | growth
1 | C=C1C(=O)O[C@H]2[C@H]1CC/C(COC(=O)c1cn(C)c3ccccc13)=C\CC[C@@]1(C)O[C@@H]21 | 31.2% (inactive)
2 | C#CCN1C(=O)c2ccccc2N(CC#C)C12CCN(Cc1cn(CC(=O)Nc3ccccc3C(N)=O)nn1)CC2 | 88.8% (inactive)
3 | O=[N+]([O-])c1ccc(Oc2ccc(-c3ccccc3)cc2)cc1 | 89.5% (inactive)
4 | C#C[C@@]1(O)[C@@H](CO)O[C@@H](n2cc(I)c3c(N)ncnc32)[C@@H]1O | 9.88% (active)
5 | Cc1cc(O)cc(O)c1N=NC1=NCCS1 | 102% (inactive)
6 | COc1ccc2nc(-c3ccc(Cl)cc3)cc(-c3nnc(SC/C(=N/O)c4ccccc4)o3)c2c1 | 58.1% (inactive)
7 | Cc1cc(C)n(-c2nc(-c3cccs3)c(C#N)c(=O)[nH]2)n1 | 97.9% (inactive)
8 | O=C1CCc2ccccc2N1 | 96.6% (inactive)
9 | NS(=O)(=O)c1ccc(C2C3=C(CCCC3=O)OC3=C2C(=O)c2ccccc2C3=O)cc1 (stereo not given) | -29.1% (active)
10 | CCC[S@](=O)c1ccc2nc(NC(=O)OC)[nH]c2c1 | 103% (inactive)
11 | N#CC(C#N)=C1NC(c2ccccc2)=C(c2ccccc2)C(c2ccccc2Cl)=C1C#N | 113% (inactive)
12 | NS(=O)(=O)c1ccc(-n2ncc(NC(=O)Nc3ccc(S(=O)(=O)Nc4nccs4)cc3)c2-c2ccccc2)cc1 | 108% (inactive)
13 | Cc1ccc(-c2nc(C#N)c(S(=O)(=O)N(C)CCO)o2)cc1 | 89.9% (inactive)
14 | Cc1nc(C)c(C)nc1C | 105% (inactive)
15 | NC(=O)c1ccc(C2C3=C(CCCC3=O)OC3=C2C(=O)c2ccccc2C3=O)cc1 (stereo not given) | 44.1% (inactive)
16 | COc1cc(/C=C/C(=O)/C=C/c2cc3ccc(Cl)cc3[nH]c2=O)ccc1O | 81.3% (inactive)
17 | Nc1c(C(=O)c2ccccc2)sc2nc(-c3cc4ccccc4o3)cc(-c3ccc(Cl)cc3)c12 | 93.4% (inactive)
18 | Oc1ccccc1-c1nc2c3ccccc3c3ccccc3c2o1 | 93.3% (inactive)
19 | Nc1n[nH]c2cccc(C#Cc3cccc(NC(=O)c4cc(N5CCOCC5)cc(C(F)(F)F)c4)c3)c12 | 54.5% (inactive)
20 | COc1ccc2nc3c(n2c1)C(=O)C(=O)c1ccccc1-3 | 23.1% (inactive)

Row | Structure (SMILES) | growth
21 | Nc1c(C(=O)Nc2cccc3ccccc23)sc2nc3c(cc12)CCCCC3 | 22.8% (inactive)
22 | Nc1ccc2c(c1)C(=O)C(=O)c1c-2nc2ccccn12 | 20% (inactive)
23 | COCCOCCOCc1n(Cc2ccc3ccccc3n2)c2ccccc2[n+]1Cc1ccc2ccccc2n1 | 12% (inactive)
24 | N#C/C(=C/c1ccc(O)c([N+](=O)[O-])c1)c1nc(-c2ccc([N+](=O)[O-])cc2)cs1 | 36% (inactive)
25 | O=C(/C(=C\c1c(-c2ccccc2)[nH]c2ccccc12)S(=O)(=O)c1ccccc1)c1ccccc1 | 27% (inactive)
26 | Cc1c(Cl)cccc1NC(=O)c1sc2nc3c(cc2c1N)CCCCC3 | 24.7% (inactive)
27 | O=c1[nH]nc(-c2ccccc2)c2sc(NC(=S)Nc3ccc(Cl)cc3)nc12 | 90% (inactive)
28 | Nc1c(C(=O)Nc2ccccc2)sc2nc3c(cc12)CN(C(=O)OCc1ccccc1)CC3 | 39.1% (inactive)
29 | COc1ccccc1-c1ccc2nc(NC(=O)Nc3cc(C(F)(F)F)cc(C(F)(F)F)c3)sc2c1 | 3.63% (active)
30 | CC(=O)c1ccc(NC(=O)CSc2nnc(-c3cc(-c4ccc(C)cc4)nc4ccccc34)o2)cc1 | 72% (inactive)
31 | COc1ccc2[nH]c(=O)c(/C=C/C(=O)c3ccccc3OC)cc2c1 | 4.37% (active)
32 | COc1cccc(C(=O)OCCn2nc3c4c(cccc42)C(=O)c2ccccc2-3)c1O | 29% (inactive)
33 | CCOC(=O)c1c(C(F)(F)F)n([O-])c2ccc(Cl)cc2[n+]1=O | -78.5% (active)
34 | COc1cc(NCC(=O)Nc2cc(Nc3ccc(C)cc3)ncn2)c(Cl)c(OC)c1Cl | 87.5% (inactive)
35 | Cc1[nH]c2ncnc(Oc3ccc(NC(=O)Nc4ccc(Cl)c(C(F)(F)F)c4)cc3)c2c1C | 27.3% (inactive)
36 | C=C1C(=O)O[C@H]2[C@H]1CC/C(COC(=O)c1cccnc1)=C\CC[C@@]1(C)O[C@@H]21 | 109% (inactive)
37 | COCCOCCOCc1n(Cc2ccc3ccccc3c2)c2ccccc2[n+]1Cc1ccc2ccccc2c1 | -25.9% (active)
38 | CSc1cccc(NC(=O)Nc2nc3c(C)cccc3s2)c1 | 107% (inactive)
39 | CCC1S/C(=N\N=C(/C)c2ccc[nH]2)N(c2ccccc2)C1=O (stereo not given) | 112% (inactive)
40 | CCOC(=O)c1c(-c2ccc(O)cc2)c(C#N)c2c(C#N)c(N)nn2c1N | 47.5% (inactive)
